These results are taken from PubChem BioAssay AID652105 (National Center for Advancing Translational Sciences (NCATS), 2013).

About 4,100 (1.2%) of roughly 330,000 compounds were called active. Roughly 2% stayed inconclusive and do not appear here. How the source made its calls: active means max response of -50% or lower; inconclusive means between -30% and -50%; inactive means -30% or higher. For the sample, actives were picked, then their nearest neighbours and some compounds at random.
On the % scale 0 is the no-effect control and ±100 the full control effect.

The target of this test is Phosphatidylinositol 5-phosphate 4-kinase type-2 alpha (Homo sapiens) (UniProt P48426). In words: qHTS for Inhibitors of phosphatidylinositol 5-phosphate 4-kinase (PI5P4K). Further: value at the top dose of about 77 µM. The conditions noted are these: PI5P4Kalpha enzyme, ADP-Glo luminescence, 60 min; stronger effect = lower value. From the text: In addition to finding PI5P, we discovered the type II phosphatidylinositol 5-phosphate 4-kinase (PI5P4K) family (alpha, beta, gamma isoforms) that catalyze the conversion of PI5P to PI(4,5)P2. Alternatively, PI(4,5)P2 can also be synthesized through phosphatidylinositol-4-phosphate (PI4P) by the type I phosphatidylinositol 4-phosphate 5-kinases (PI4P5K). These PI5P4K enzymes therefore represent one way by which cells can regulate endogenous PI5P levels and play important roles in insulin signaling and in stress responses.
Phosphatidylinositol 5-phosphate 4-kinase type-2 alpha (Homo sapiens), sequence (P48426 whole entry, looked up, canonical isoform): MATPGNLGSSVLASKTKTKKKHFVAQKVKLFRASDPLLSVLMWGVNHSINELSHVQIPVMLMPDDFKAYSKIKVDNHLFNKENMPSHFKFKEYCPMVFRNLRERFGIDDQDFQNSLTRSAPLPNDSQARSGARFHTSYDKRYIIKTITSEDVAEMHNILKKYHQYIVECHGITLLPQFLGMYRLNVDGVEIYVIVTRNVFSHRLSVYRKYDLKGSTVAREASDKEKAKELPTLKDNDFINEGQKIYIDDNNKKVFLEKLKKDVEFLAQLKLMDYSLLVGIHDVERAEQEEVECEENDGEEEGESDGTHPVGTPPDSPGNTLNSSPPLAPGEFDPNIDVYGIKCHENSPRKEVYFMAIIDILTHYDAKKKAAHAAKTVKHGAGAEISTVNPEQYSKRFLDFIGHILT
This proposal aims to identify and optimize specific modulators of human PI5P4K, phosphatidylinositol-5-phosphate 4-kinase (Type II PIPK), a family of kinases that regulate AKT signaling and tumor cell growth. In this project we aim to identify inhibitors of human PI5P4K using a quantitative high-throughput screening approach against the MLSMR containing ~400,000 small molecules.
NIH Chemical Genomics Center [NCGC]
NIH Molecular Libraries Probe Centers Network [MLPCN]
Assay Submitter (PI): Atsuo Sasaki, Beth Israel Deaconess Medical Center
2 microL of PI5P4Kalpha/substrate buffer (columns 1-2, 5-48) are dispensed into Greiner white solid bottom 1536-well assay plates; column 3 receives only PI5P4Kalpha buffer as 0x substrate controls; column 4 receives only substrate buffer as 0x PI5P4Kalpha controls. Final assay buffer consists of 0.038 M HEPES pH 7.4, 0.28 mM EGTA, 0.1% CHAPS, and 5% DMSO (final concentration). Compounds are then transferred via Kalypsys pin tool equipped with 1536-pin array (10 nL slotted pins, V&P Scientific, San Diego, CA). Following addition of compound, 1 microL of ATP (5 microM final concentration, all columns) is added to initiate the reaction. ATP is diluted in an assay buffer consisting of 0.02 M HEPES pH 7.4, 60 mM MgCl2, 15 microM ATP, and 0.1% CHAPS. The plates are then incubated at room temperature for 60 minutes. ADP-Glo reagent 1 is added (2 microL) and plates incubated for 45 minutes, before ADP-Glo reagent 2 (4 microL) is added and plates incubated for 30 minutes. They are then transferred to a ViewLux high-throughput CCD imager (PerkinElmer) wherein single end-point measurements of luminescence are acquired using a clear filter.
On the technique in general: In qHTS, concentration-response curves come from the screen itself.
Regarding `COc1ccc(NC(=O)N2Cc3ccccc3-n3nncc3C2)cc1`, the max response is -4.3% (inactive).

Consider `CCOC(=O)c1cccc(C2=C(CNC(=O)c3ccncc3)[C@H]3CC[C@@H](C2)N3Cc2ccccc2)c1`, for which the max response was -3.84% (inactive).

As for `CCC(=NCCc1ccccc1)c1c(O)n(C2CCCCC2)c(=O)[nH]c1=O`, the max response was -4.68% (inactive).

Consider `CC/C(=N\NC(=O)c1ccccc1O)c1c(O)n(Cc2ccccc2)c(=O)[nH]c1=O`, for which the max response is -90.3% (active).

As for `O=C1NC(=O)N(Cc2ccco2)C(=O)/C1=C\c1cccn1CCOc1ccccc1`, the max response was -24.2% (inactive).

On to `O=C1NC(=O)N(Cc2ccco2)C(=O)/C1=C\c1ccc(-c2ccc(F)cc2)o1`, for which the max response is -73.5% (active).

For the molecule `CSCCC(c1nnnn1C(C)(C)C)N1CCC(n2c(=O)[nH]c3ccccc32)CC1` (configuration not stated), the max response was 8.06% (inactive).

For `O=C1NC(=O)C(Cc2ccccc2)C(=O)N1`, the max response was -28.7% (inactive).

For `CCC(=NCCCO)c1c(O)n(-c2ccc(OC)cc2)c(=O)[nH]c1=O`, the max response was 0.144% (inactive).

Regarding `O=c1[nH]c2ccccc2n1C1CCN(C(c2ccccc2)c2nnnn2Cc2ccccc2)CC1` (configuration not stated), the max response was -4.66% (inactive).

Turning to `CCCCC(=O)N/N=C/c1c(O)n(-c2ccccc2)c(=O)[nH]c1=O`, the max response was -1.14% (inactive).

For the molecule `O=C1NC(=O)N(CCc2ccc(F)cc2)C(=O)/C1=C/C=C/c1ccccc1`, the max response is -26.8% (inactive).

With `CC(=O)NCC1=C(c2ccc3ccccc3c2)C[C@@H]2CC[C@H]1N2Cc1ccco1`, the max response is -10.1% (inactive).

For `O=C(NCC1=C(c2ccc3ccccc3c2)C[C@@H]2CC[C@H]1N2Cc1ccco1)c1cccs1`, the max response is -1.39% (inactive).

On to `O=C1NC(=O)C(C/C=C/c2ccccc2)C(=O)N1`, for which the max response was -78.1% (active).

As for `O=c1[nH]c2ccccc2n1C1CCN(C(c2ccnc3ccccc23)c2nnnn2Cc2ccccc2)CC1` (configuration not stated), the max response was -3.14% (inactive).

For the molecule `COC(=O)C1=C(c2ccc(OCc3ccccc3)cc2)C[C@@H]2CC[C@H]1N2C(=O)NCc1cccc(F)c1`, the max response is 0.749% (inactive).

Consider `O=c1[nH]c(=O)n(Cc2ccccc2)c(O)c1/C=N/Nc1c(F)c(F)c(F)c(F)c1F`, for which the max response is 4.31% (inactive).

Turning to `O=C(O)CCn1cc(C=C2C(=O)NC(=S)NC2=O)c(-c2cccc(Br)c2)n1`, the max response was -58.5% (active).

With `COc1ccc(-n2nnnc2C(c2cccc3ccccc23)N2CCC(n3c(=O)[nH]c4ccccc43)CC2)cc1` (configuration not stated), the max response was 0.885% (inactive).

For the molecule `O=C(N/N=C/c1c(O)n(Cc2ccccc2)c(=O)[nH]c1=O)c1ccccc1`, the max response is -53.6% (active).

In the case of `COC(=O)C1=C(c2ccc(OCc3ccccc3)cc2)C[C@@H]2CC[C@H]1N2C(=O)NCc1ccc(Cl)cc1`, the max response is 5.92% (inactive).
